# Hits are enriched below; roughly 19% of the tested compounds scored in any of these assays.
# TDP1 cell noCPT – qHTS for Inhibitors of human tyrosyl-DNA phosphodiesterase 1 (TDP1): qHTS in cells in absence of CPT; AID 686978, 2013; actives 15% (n = 420,000); DT40 Tdp1-/- hTDP1 cells, no CPT, ATP luminescence, 48 h; Potency, µM (highest dose often 46.2 µM), for inactives: at the top dose activity change, negative = growth inhibition, hits mostly inhibitors; further: potency means the concentration at half of the fitted maximal effect; nearly all actives have a fitted effect of over 55% in size
#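 DT40 Tdp1-/-;hTDP1 cells, no CPT (DMSO vehicle only), 400 cells/well; compounds pin-transferred; ≥48 hr, 37 °C; CellTiter-Glo 30 min RT dark, luminescence read.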
# HT1080 IDH1KD tx – toxicity to HT-1080 IDH1 knockdown cells (counter line) | actives 2% (n = 360,000) | HT-1080 IDH1 knockdown viability, ATP luminescence, 48 h | Potency, µM (titrated, usually from 46.1 µM), inactives show top-dose activity, negative = toxicity, hits mostly cytotoxic | AID 686971;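 further: potency means the concentration at half of the fitted maximal effect; 0% = DMSO wells and -100% = cell-free medium wells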
#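 Knockdown cells (IDH1KD HT-1080) received compounds 2 h after plating at 750 cells/well and were kept 48 h at 37 °C in 5% FBS RPMI. A CellTiter-Glo luminescence read gave % activity for curve fitting.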
# IL-1B inflam inh – inflammasome signaling inhibition, IL-1 beta readout. THP-1 LPS/ATP IL-1B secretion, AlphaLISA, 16 h; stronger effect = lower value. activity change, % at 57.5 µM. actives 4.7% (n = 360,000); in the data active means activity change below about -50%; inconclusive means mostly about -30% to -49%
#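 THP-1 cells pretreated 1 hr with compounds (up to 57.5 uM final), then stimulated with LPS (250 ng/mL final) plus ATP (1.25 mM final); secreted IL-1B measured by AlphaLISA after 16 hr, decreased signal indicating inhibition.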
# HT1080-NT tox – kills 2HG-producing HT-1080-NT fibrosarcoma cells | HT-1080-NT fibrosarcoma viability, CellTiter-Glo ATP luminescence, 48 h | Potency, µM (series often up to 46.1 µM), without a hit: top-dose activity, negative = less viability, most hits filed as cytotoxic | actives 1.6% (n = 360,000) | AID 686970;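 further: NT is the 2HG producing partner of a matched IDH1 knockdown line; potency means the concentration at half of the fitted maximal effect; 0% = DMSO-treated cells and -100% = media-only wells without cells; nearly all actives have a fitted effect of over 55% in size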
#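 Read-out is CellTiter-Glo luminescence after 10 minutes at room temperature, following 48 hours' compound treatment of HT-1080-NT cells (750 cells/well, RPMI, 5% FBS, 37 degrees C).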
# DT40 TDP1 CPT – growth inhibition of DT40 Tdp1-/-;hTDP1 cells with camptothecin (screen for TDP1 inhibitors); chicken DT40 Tdp1-/-;hTDP1 cells + 20 nM CPT, ATP luminescence, 48 h; Potency, µM (titrated, usually from 46.2 µM), inactives show at the highest dose activity change, negative = growth inhibition, most hits filed as inhibitors; actives 12% (n = 420,000); AID 686979; further: potency means the concentration at half of the fitted maximal effect; nearly all actives have a fitted effect of over 55% in size
#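 Chicken DT40 Tdp1-/- cells stably complemented with human TDP1 were seeded at 400 cells/well in medium containing 20 nM camptothecin, exposed to pin-transferred compounds, and grown at 37 °C for at least 48 hr. Viability was read as ATP luminescence.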
# An asterisk follows results filed as active; ? = inconclusive; / = no result given; [ ] = another dose, or the depositor's remark. Unless noted, the call rests on the fitted dose curve; in most records, active means well fitted curve in the direction sought with a large enough effect; inconclusive means small, poorly fitted or top-dose-only effect, or another doubt; inactive means no such curve, though single readings can be large; an effect the other way counts as inactive or inconclusive. Unless noted, on the % scale 0 is the no-effect control and ±100 the full control effect.
SMILES,TDP1 cell noCPT,HT1080 IDH1KD tx,IL-1B inflam inh,HT1080-NT tox,DT40 TDP1 CPT
CCCC[n+]1ccn(-c2nc3ccccc3nc2[N-]S(=O)(=O)c2ccc(Br)cc2)c1,-9%,12%,13,25%,23%
Cc1ccc2oc(=O)n(CCNC(=O)Nc3ccc(C)c(F)c3)c2c1,23µM*,/,/,/,?
O=C(CCC1N=C2c3ccccc3N=C(SCc3ccccc3F)N2C1=O)NCc1ccc(F)cc1 (centres undefined),26µM*,/,/,/,?
CCOc1ccc(CCNC(=O)COC(=O)COc2ccc(C(=O)CC)cc2)cc1OCC,-20%,15%,-3,15%,8%
Cc1cc(C)cc(Oc2ccc(NC(=O)C3CC=CCC3C(=O)O)cc2)c1 (centres undefined),3.7µM*,-19%,11,-15%,-4%
O=C(CSc1nc2[nH]ncc2c(=O)n1-c1ccccc1Cl)N1CCCC1,-1%,15%,2,-1%,2%
CCCCc1cc(=O)oc2cc(OCC(=O)NCC3CCC(C(=O)O)CC3)ccc12 (centres undefined),-1%,-2%,35,0%,?
CCOc1ccc(N(CC)C(=O)c2cc3c(s2)-c2ccc(Cl)cc2SC3)cc1,?,/,/,/,12µM*
O=C(CN1CCNCC1)NCCSc1ccc(Cl)cc1,-4%,-11%,-7,-17%,15%
Cn1c(CNc2ccc(Cl)cc2)nc2ccccc21,?,-2%[9.24 µM],10,-17%,16µM*
CC(=O)N1CCc2c(sc3c2c(=O)n(Cc2ccccc2)c(=O)n3Cc2ccc(Cl)cc2)C1,29µM*,/,/,/,?
Cc1ccc2nc(-c3cccc(NC(=O)c4ccc5c(c4)OCCO5)c3)oc2c1,?,5%,5,4%,-16%
CC1Nc2ncnc(N3CCc4ccccc4C3)c2N(Cc2ccccc2)C1=O (centres undefined),?,?,-23,?,21µM*
CCC(CC)c1nn2c(=O)cc(COc3ccc(NC(=O)c4ccccc4Cl)cc3)nc2s1,2.3µM*,/,/,/,?
O=S(=O)(Nc1nc2n(n1)C(c1ccccc1)C=C(c1ccc(Cl)cc1)N2)c1ccccc1 (centres undefined),2%,/,/,/,2%
Cc1cccc(C(=O)c2cn[nH]c2-c2ccc(C)cc2O)c1,-23%,-5%,-7,-1%,-9%
CC(C)(C(=O)N1CCC1(C)C(=O)Nc1ccccc1Br)c1ccccc1 (centres undefined),?,10%,0,2%,?
COc1ccc(NS(=O)(=O)c2ccc(NS(=O)(=O)c3cccs3)cc2)cc1,-1%,-1%,-14,-7%,31%
COc1ccccc1CNS(=O)(=O)c1cnc(N)nc1,-6%,/,/,/,1%
COc1cc(/C=C2\COC/C(=C\c3cc(OC)c(OC)c(OC)c3)C2=O)cc(OC)c1OC,0.58µM*,0.52µM*,-99*,?,1.2µM*
COCCCNc1ncnc2onc(-c3ccc(F)cc3)c12,?,/,/,/,4%
COCC(=O)Nc1cc([N+](=O)[O-])ccc1C,?,0%,-5,2%,23µM*
CCN(CC(=O)Nc1cccc(S(=O)(=O)N(C)c2ccccc2)c1)Cc1ccccc1,?,0%,5,-2%,18µM*
CCOc1ncccc1C(=O)OCC(=O)NCCCc1ccccc1,?,-5%,9,0%,1%
COc1cc2c(=O)c(S(=O)(=O)c3ccc(F)cc3)cn(Cc3ccccc3C)c2cc1OC,18µM*,/,/,/,16µM*
O=C(Nc1ccc(Cl)cc1)c1ccc(CN2CCc3ccccc3C2)cc1,-11%,-10%,-10,?,?
COc1cc(C2C(C#N)=C(N)N(Nc3ccccc3)C3=C2C(=O)CC(C)(C)C3)ccc1OCc1ccccc1 (centres undefined),21µM*,?,?,?,?

# Bioassay records as filed in PubChem BioAssay.
